Compound activity deposited in PubChem by Sanford-Burnham Center for Chemical Genomics.
CF NFkB inh: inhibitors of cystic fibrosis induced NF-kB; 360,000 compounds, 0.86% hits; inhibition, % at 5 µM; AID 588850; KKLEB NF-kB-GFP reporter, PAF-induced, GFP fluorescence overnight;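 active means at least 50% inhibition at 5 µM, scaled per plate between neutral and stimulator controls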;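 further: PAF is a Pseudomonas aeruginosa culture filtrate used as stimulus; plate controls were PAF-stimulated DMSO wells for no effect and unstimulated DMSO wells for full effect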
HIF-2a block: inhibitors of HIF-2a; AID 624352; 786-0 RCC cells HIF-2a reporter, luciferase luminescence, overnight; inhibition, % at 18.8 µM; 360,000 compounds, 0.72% hits;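 active means inhibition of the luminescence signal of 40% or more relative to plate controls, in a single-dose primary screen at 18.75 µM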
TROY signal inh: inhibitors of TROY-dependent NF-kB signaling; Q293 LMP1-TROYcd NF-kB luciferase reporter, 4 h; 360,000 compounds, 0.98% hits; inhibition, % at 10 µM;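 active means compounds whose plate-normalised and pattern-corrected inhibition of the luciferase reporter signal at the single screening dose is 50% or more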
KKLEB cytotox: counter-screen for CF NF-kB inhibitors: cytotoxicity; 360,000 compounds, 0.36% hits; activity change (cytotoxicity), % at 5 µM; KKLEB CF airway cells viability, ATPlite luminescence, overnight; active compounds read low; cells stimulated with P. aeruginosa culture filtrate;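 active means corrected activity change at or below -50% at 5 µM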
TWEAK-Fn14 inh: TWEAK-Fn14 signaling inhibition; AID 1159606; TWEAK-stimulated Fn14 reporter cells, luciferase luminescence, 8 h; inhibition, % at 10 µM; 360,000 compounds, 2% hits; in the data active means inhibition above about 50%
Peg3 promoter: reduces Peg3 promoter-driven luciferase expression in HeLa | 360,000 compounds, 1.7% hits | inhibition, % at 20 µM | HeLa PEG-Prom luciferase reporter, luminescence, overnight | AID 588405;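 active means inhibition of at least 50% at 20 µM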
* hit, by the source's call; nt = no result shown; ! = a repeat was not active. Shown are actives, neighbours in structure and some others; about 3.9% of the full set was active somewhere.

SMILES	CF NFkB inh	HIF-2a block	TROY signal inh	KKLEB cytotox	TWEAK-Fn14 inh	Peg3 promoter
Cc1cc(C)c2cc(C(=O)N3CCC(C(=O)c4ccc(F)cc4)CC3)[nH]c2c1	18	8	14	-21	-14	24
NS(=O)(=O)c1ccc(CCNS(=O)(=O)c2cccs2)cc1	13	-2	-12	-11	3	-4
CC[C@]12c3[nH]c4ccc(Cl)cc4c3CCN1C(=O)[C@@H](CC(=O)NCC13CC4CC(CC(C4)C1)C3)C[C@@H]2C(=O)N1CCN(C(=O)c2ccco2)CC1	16	-24	46	-7	44	67*
Cc1ccc(C(=O)N2C(=S)C(c3ccc(F)cc3)=NC23CCN(C)CC3)cc1	-1	14	-5	-2	50	90*
COc1cccc(Nc2nc(C(N)CCc3ccccc3)cs2)n1 (centres undefined)	41	10	18	-30	8	109*
Cc1ccc(NC(=S)N(CCN(C)C)C(C)c2ccco2)cc1C (centres undefined)	12	5	-6	-2	0	8
COc1ccc(OC)c(Nc2nc(NCCO)c3ccccc3n2)c1	-47	8	0	4	-34	14
CCOc1ccc(-c2c(C(=O)N/N=C/c3c[nH]c4ccccc34)nnn2-c2nonc2N)cc1	-22	21	6	23	58*	28
COC(=O)[C@@H]1Cc2c([nH]c3ccccc23)C(C)(C)N1C(=O)CCl	74*	35	-3	-62*	0	22
O=C(O)/C=C/c1nc(-c2ccccc2)n2ccccc12	-1	0	-9	2	34	12
O=S(=O)(CCN1CCCCC1)CCS(=O)(=O)CCN1CCCCC1	10	-8	61*	-3	10	-10
Cc1sc2nc(SCC(=O)Nc3cccc(C(=O)O)c3)[nH]c(=O)c2c1C	13	6	2	-2	-6	-4
O=S(=O)(c1ccc(NC(=S)NCCC(c2ccccc2)c2ccccc2)cc1)N1CCOCC1	13	10	39	-5	56*	47
c1cncc(CNc2ncnc3ccc(-c4cccnc4)cc23)c1	6	25	10	7	23	17
C[n+]1c2n(c3ccccc31)N=C(c1ccc(-c3ccccc3)cc1)CS2	25	-3	20	-20	54*	1
COCCCNC(=O)c1c(N)n(/N=C/c2cccnc2)c2nc3ccccc3nc12	-31	1	-11	-4	26	47
COc1ccc(CCNC(=O)c2cc3c(=O)n4cccc(C)c4nc3n(CCCN3CCOCC3)c2=N)cc1	-12	8	-4	-5	-8	57*
CC(=O)N(C)c1ccc(N=C2C(=O)Nc3ccccc32)cc1	-5	16	39	2	14	20
O=C(O)c1cccc(-n2sc3ccccc3c2=O)c1	-1	-1	-15	10	-10	-4
Cc1sc2nc(C3CC3)nc(SCC(=O)N3CC(=O)Nc4ccccc43)c2c1C	-16	6	15	14	18	7
N#CC1=C(N)N(c2ccc(Oc3ccccc3)cc2)C(=O)C1	-15	-41	nt	4	88*	-7
O=C(NC1CCCCC1)C(c1ccc(C(F)(F)F)cc1)n1c(=O)c(-c2cc3ccccc3[nH]2)nc2ccccc21 (centres undefined)	nt	16	nt	nt	nt	nt
O=C(c1ccc(S(=O)(=O)N2CCCCC2)cc1)N1CCc2ccccc2C1	-6	8	-15	-6	36	7
Cc1cc(C(=O)c2ccc(C(C)(C)C)cc2)c(NC(=O)CCl)s1	26	10	-8	-21	-8	103*
NC(=O)c1sc2nc3c(c(-c4ccco4)c2c1N)CCC3	76*	4	13	-1	17	29
SMILES	CF NFkB inh	HIF-2a block	TROY signal inh	KKLEB cytotox	TWEAK-Fn14 inh	Peg3 promoter
COc1ccc(/C=C2\SC(=S)N(CCC(=O)NC3C=CS(=O)(=O)C3)C2=O)cc1 (centres undefined)	12	75*	-17	8	35	-47
O=C(NCC1CCCO1)C(c1ccncc1)N(Cc1cccs1)C(=O)CN1C(=O)c2ccccc2S1(=O)=O (centres undefined)	6	6	-21	-16	6	8
Cc1ccc(S(=O)(=O)N2[C@@H](c3ccc(C(C)(C)C)cc3)C(C(=O)O)=CC[C@H]2c2ccc(Cl)cc2)cc1	25	13	88*	-7	89*	25
CC1CCC2(CC1)NC(=O)N(CC(=O)NC(=O)Nc1ccc3c(c1)OCCO3)C2=O (centres undefined)	-17	6	31	12	50*	-8
Cc1cccnc1NC(=O)c1ccc(OCC2CCCO2)cc1 (centres undefined)	15	-106	-30	-24	-17	-37
CCOc1ccc(CNC(=O)c2cc3oc4ccccc4c3n2C)cc1	8	-83	-23	-16	-45	-25
O=C(COc1ccccc1)NNc1nc2ccccc2s1	18	-20	85*	-5	70*	-7
Cc1cc(-c2ccc3c(c2)COc2c4ccccc4nn2-3)on1	-58	-220	-19	-9	-12	-338
CCC1C(=O)C(C)(C)C(=O)OC1c1ccc([N+](=O)[O-])cc1 (centres undefined)	-16	15	13	4	1	-2
Cc1cccc(OCCCCn2c(CO)nc3ccccc32)c1	4	-32	5	-19	-2	-15
NC(Cc1ccc(Cl)cc1)c1csc(Nc2cc(Oc3ccccc3)ncn2)n1 (centres undefined)	20	0	4	-6	1	108*
Oc1cc(NCc2cccnc2)ccc1-c1nc2ccccc2o1	-81	-327	-38	-17	103*	-349
COc1c(Cl)cc(Cl)cc1/C=N/NC(=O)c1nnn(-c2nonc2N)c1CN1CCC(C)CC1	8	10	-9	15	-13	0
COC(=O)[C@]1(C)N[C@H](CN(C)C(=O)COc2ccccc2)[C@@H]2C(=O)N(C)C(=O)[C@@H]21	-10	7	-10	-8	-4	-1
COc1cc2c(cc1OC)C(c1ccc(-c3ccc(Cl)c(Cl)c3)o1)=NCC2	-8	2	47	-31	75*	85*
CN(C)c1ccc(/C=N/N=C2/NC(=O)/C(=C/c3ccc([N+](=O)[O-])cc3)S2)cc1	20	0	33	-23	60*	-140
COc1ccc(C(=O)c2[nH]c(N)c(C(=O)NCCc3c[nH]c4ccccc34)c2-c2c(F)cccc2Cl)cc1	nt	13	23	nt	54*	nt
Cc1ncoc1C(=O)Nc1ncc([N+](=O)[O-])s1	12	-92	1	-3	50*	-93
COc1ccc(C(CCNCc2ccccc2)c2ccc(F)cc2)cc1 (centres undefined)	-4	1	19	-8	-11	37
O=C(N/N=C/c1ccc2cccc(OCc3ccccc3)c2n1)c1ccc(Br)cc1	12	-56	14	-8	66*	9
CCSc1nc(-c2ccc(OC)cc2)cc(-c2ccccc2)c1C#N	21	1	-54	-5	-12	22
S=C1NCN(C2CCCCC2)CN1CCc1ccccc1	4	2	2	-5	2	6
